# Many of the other results were omitted from the sample, so hits are more common in it than they were.
# Vaccinia pol inh – inhibitors of vaccinia virus processive DNA synthesis (E9 polymerase). in vitro processive DNA synthesis, absorbance read-out; active compounds read low. normalized absorbance, % (test concentration not listed). 46,000 compounds, 0.94% hits; in the data active means normalized absorbance mostly below about 85%, no sharp cut-off; inactive means mostly above about 86%
# * = called active by the depositor.
SMILES,Vaccinia pol inh
O=C(COC(=O)c1cc(Br)ccc1O)NCc1ccccc1,94.1
OCCN=c1cc(-c2ccccc2)oc2ccc(Cl)cc12,41.3*
CC1(C)CC(NCc2ccco2)CCO1 (stereo not given),99.7
OCc1cc(Cl)ncc1Cl,99.5
Cc1cc(C)c(NC(=O)COC(=O)c2ccco2)c(C)c1,102.2
O=C(O)CCCC(=O)c1ccccc1,100.3
O=C(COC(=O)C1CC2C=CC1C2)c1ccccc1 (stereo not given),91.0
CS(=O)(=O)NCC(O)Cn1c2ccccc2c2ccccc21 (stereo not given),106.8
CCCNC(=O)c1ccc2ccccc2c1,106.5
CC1CCCC(C)N1C(=O)Cn1cc(/C=C2/C(=O)N(C)c3ccccc32)c2ccccc21 (stereo not given),121.7
O=C(c1cccs1)N(Cc1ccccc1)c1ccccn1,101.0
OCCN(CCO)CC(O)Cn1c2ccccc2c2ccccc21 (stereo not given),76.6*
O=C(O)CC(C1CCCCC1)n1cccc1 (stereo not given),102.4
Cc1ccc(CSc2nc3ccccc3c(=O)n2Cc2ccccc2)cc1,102.1
Cc1nn(C)c(C)c1NC(=O)/C=C/c1ccco1,103.0
Cc1ccc(C)n1-c1cccc(N)c1,99.9
Cc1ccc(-c2ccc(N)cc2)cc1,93.2
O=C(COc1ccc(Cl)cc1Cl)Nc1ccc(-c2nnc3n2CCCCC3)cc1,88.6
COc1ccc(CCC(=O)c2ccc3c(c2)OCCO3)cc1,97.7
CC1=C/C(=C/c2ccco2)C(=O)O1,99.6
C=CCN(CC=C)S(=O)(=O)c1ccc(C(=O)N2CCOCC2)cc1,99.7
COc1ccc(-c2cn(-c3ccc(Br)cc3)c(=O)[nH]2)cc1,101.0
CCOc1ccc(-c2nc3ccc(-c4nc5ccc(N6CCN(C)CC6)cc5[nH]4)cc3[nH]2)cc1,22.6*
Cc1nc(NCc2ccccn2)c2ccccc2n1,50.6*
NCCCc1nc2cc3sc(CCCN)nc3cc2s1,60.5*
SMILES,Vaccinia pol inh
O=C1c2c(O)ccc(O)c2C(=O)c2c(NCCNCCO)ccc(NCCNCCO)c21,7.8*
CCCC1CCC(c2ccc(C(N)=O)cc2)CC1 (stereo not given),99.4
Cc1ccc2oc(-c3ccccc3)cc(=NCCN(C)C)c2c1,30.3*
Cc1cc2ncc(-n3cncn3)c(-c3ccccc3)n2n1,101.4
C=CCOC(=O)CCN1C(=O)/C(=C/c2ccccc2)SC1=S,94.9
Cc1cc2ccccc2n1CCNC(=O)c1ccc2c(c1)OCO2,92.7
COc1cccc(OCC(=O)N(C)C2CCS(=O)(=O)C2)c1 (stereo not given),92.2
O=C(/C=C/c1ccccc1)/C=C/c1ccco1,77.6
CN(C)c1sc(C#N)cc1-c1ccccc1,106.7
O=C1Nc2ccccc2/C1=C/C=C/c1ccco1,65.7*
COC(=O)Cn1cncn1,98.3
Cc1nccc2[nH]c(=O)c(C(=O)NC3CCC(C)CC3)cc12 (stereo not given),110.0
O=C1Nc2ccccc2/C1=C/C(=O)c1ccccc1,100.3
COc1cccc(CNC(=O)c2[nH]c3cc(C)ccc3c2Sc2ccc(Cl)cc2)c1OC,94.6
CC1=Nc2cc(C(=O)NCc3cccnc3)ccc2Sc2ccccc21,103.9
CC(=O)NC(N1CCCCC1c1cccnc1)(C(F)(F)F)C(F)(F)F (stereo not given),98.1
CCOC(=O)c1oc2ccccc2c1NC(=O)c1ccccc1,91.5
CCN1C(=O)c2ccccc2S(=O)c2ccc(C(=O)N3CCCCC3)cc21 (stereo not given),82.8
CC(=O)n1c(=O)n(C(C)=O)c2ccccc21,89.1
COc1ccc(NC2(C(N)=O)CCCCC2)cc1,99.6
Cc1cc(-c2nn(C)c(=O)c3ccccc23)cc(C)c1OCC(=O)NN,105.8
CC(C)CCNC(=O)c1cccc(S(=O)(=O)NCc2ccccc2)c1,107.8
CCOC(=O)c1cnc2ccccc2c1NCCO,94.6
CC(=O)n1c2ccc(C)cc2c2nc3ccccc3nc21,92.9
CC1=CC(C)C2C(=O)N(c3ccc(C(=O)O)cc3)C(=O)C2C1 (stereo not given),101.4
SMILES,Vaccinia pol inh
Cc1ccc(C)n1-c1cccc(C(F)(F)F)c1,99.4
COC(=O)C(N)CSC1CCCCO1 (stereo not given),105.6
Cc1ccc(S(=O)(=O)N(O)c2ccc(Cl)cc2)cc1,97.6
CN(C)S(=O)(=O)c1ccc(C(=O)Nc2nccs2)cc1,96.9
c1ccc(-c2nc3cc(NCc4cccnc4)ccc3o2)cc1,100.2
CCCC1CCC(c2ccc(C(=O)CCN(C)C)cc2)CC1 (stereo not given),92.6
COc1ccc(Cc2nccc3cc(OC)c(OC)cc23)cc1OC,97.0
CCN1C(=O)C(=Cc2ccc(N3CCOCC3)cc2OC)C(=O)N(CC)C1=S,101.6
C[N+](C)(C)[C@H]1C(O)O[C@@H]2C(O)CO[C@@H]21 (stereo not given in full),100.5
CCCCN(C)S(=O)(=O)c1cccc2cccnc12,95.5
COc1ccc2c(c1OC)CN(C)CCc1cc3c(cc1C(O)C2)OCO3 (stereo not given),110.1
S=c1[nH]c2ccccc2n1Cc1ccccc1,78.2*
O=C(Nc1cccc(Cl)c1)n1ncc2cc(Cl)ccc21,84.8
COC(=O)c1sccc1S(=O)(=O)N1CCN(c2ncnc3c(C)csc23)CC1,117.6
Cc1ccccc1N=CC=Nc1ccccc1C,103.1
Cc1ccc(Cl)cc1-n1nnc(-c2nc(-c3ccc4c(c3)OCO4)no2)c1N,108.0
O=c1c2ccccc2nc(SCc2ccccc2F)n1CCc1ccccc1,99.9
CCc1ncc(C(O)c2ccc(OC)cc2)n1C (stereo not given),102.0
O=C(/C=C1\Sc2ccccc2NC1=O)NC1CC1,84.9
O=C(O)c1cc(-c2cccs2)nc2ccccc12,91.1
CCOC(=O)c1ccc(N2N=C(C(F)(F)F)/C(=C/C=C/c3ccco3)C2=O)cc1,99.6
Cc1ccccc1CNCCc1c[nH]c2ccccc12,95.1
Fc1cccc2sc(NCc3ccccc3)nc12,100.3
CN1CCc2c(-c3cccs3)nc(OCc3ccccc3Br)c(C#N)c2C1,45.9*
Cc1ccc2oc(-c3ccccc3)c(C(=O)O)c(=O)c2c1,87.4
SMILES,Vaccinia pol inh
CN(C)c1ccc(C2=CC=CC(=C3C=CC(=[N+](C)C)C=C3)O2)cc1,39.3*
O=C(O)c1cccc(N2C(=O)CCC2=O)c1,100.6
CCOC(=O)c1oc2ccccc2c1NC(=O)c1ccc(S(=O)(=O)N(C)C)cc1,103.8
O=C(O)c1ccc(CSCc2c(F)cccc2Cl)o1,93.6
Cc1ccc(C)n1-c1cccc(C(=O)O)c1,11.4*
CCOC(=O)Cn1c2ccc(Cl)cc2c2nc3ccccc3nc21,108.9
Cc1ccnc(SCC(=O)Nc2cccc(C(F)(F)F)c2)n1,93.9
Cc1c(Sc2ccc(Cl)cc2)cnn1C(=O)Nc1cccc(C(F)(F)F)c1,71.4*
CCOC(=O)Nc1ccc(Br)cc1C(NCC(=O)OC)c1ccccc1 (stereo not given),98.2
NCc1nc2ccccc2c(=O)[nH]1,93.4
O=c1cc(-c2ccccc2)oc2cc(Cl)ccc12,98.4
O=C(/C=C/c1ccco1)Nc1cccc(NC(=O)/C=C/c2ccco2)n1,84.8*
O=c1c2ccccc2nc(SCc2c(F)cccc2F)n1Cc1ccccc1,76.3*
FC(F)(F)c1cc(C(F)(F)F)c(Br)c(-n2cccc2)c1Br,95.7
O=C(Nc1ccccc1NC(=O)c1cccs1)c1ccc(C(F)(F)F)cc1,100.5
O=C(Cn1c(=O)c(C(F)(F)F)nc2ccccc21)N1CCc2ccccc21,97.7
c1ccc(C2Oc3ccccc3C3Oc4ccccc4CC23)cc1 (stereo not given),100.9

# Bioassay records: PubChem, ICCB-Longwood Screening Facility, Harvard Medical School
